Values without a mark were called inactive. How the calls were made is not given here.
molecular target: PDL1, Q9NZQ7
Sequence (Q9NZQ7 whole entry): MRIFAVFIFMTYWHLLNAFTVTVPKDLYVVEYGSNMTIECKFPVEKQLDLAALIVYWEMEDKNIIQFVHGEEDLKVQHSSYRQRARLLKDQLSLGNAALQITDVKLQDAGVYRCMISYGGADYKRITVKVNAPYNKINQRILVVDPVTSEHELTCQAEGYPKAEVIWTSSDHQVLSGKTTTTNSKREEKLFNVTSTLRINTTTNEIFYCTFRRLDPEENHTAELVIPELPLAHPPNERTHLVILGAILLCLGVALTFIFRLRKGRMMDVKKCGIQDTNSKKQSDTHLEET

Binder | binding in a display sort
d8r1_design_ppi_877_dldesign_0_cycle1_af2pred (protein) ALAAEAAAAIAKARELLKEIKETGKESKSESVRRFAEGVARKVQALIDQAEAAAADPATALALAKAALKLAEEGLAAVKTLKKAYEE | not found
d8r1_design_ppi_638_dldesign_0_cycle1_af2pred (protein) GDARALRRAADNLARRALEELAAQTATAARAAEVAALLEAGRTEGAAKLAEAAALAAADPLLARAGAYLAAAADFLALAEREE | not found
d8r1_design_ppi_679_dldesign_0_cycle0_af2pred (protein) AAAAARAAIVDETIARIRAELASRPSLAAFAESVLRRGLALGNEAEAARNVAAMLEAAGATAAAAVAREAAARIEAL | not found
d8r1_design_ppi_246_dldesign_0_cycle1_af2pred (protein) ADPEAAARARAAAAVAGATELLKANPANTPAFAAANAEALADSPAAPEAKAAMAKIAAEAEKAAAARKAAEEAAK | not found
d8r1_design_ppi_1240_dldesign_0_cycle1_af2pred (protein) DDATLKQAAALIAEGQAAAAQATTDPAYAAKAKEAYKKAGEVYPESSEFFNIAGEKTAQAALDKYKAAQAAAAAAAA | not found
d8r1_design_ppi_1305_dldesign_0_cycle0_af2pred (protein) ARAEELAEALLAKAKELSKLPMGEAAKAAAAEARALAEQDPETALAAAELAYKRASEDPSVSSKVRALLGAALGAATQQLAAQKAAA | not found
d8r1_design_ppi_36_dldesign_0_cycle0_af2pred (protein) REEVRAKLEAAAAALREVDPVAGEGFRRLAELAFSGEVNGAWAALASLLEHYLPAAEAHDPELGAIVAEAREAALEEWERIQAE | not found
d8r1_design_ppi_156_dldesign_0_cycle0_af2pred (protein) MEEEREREEERRREARRMAQALENAAEAVAARAAAASPAEQPALARAAESLAAAAKVLQKEDPELGAAVEKRAEAILAEIRAR | not found
d8r1_design_ppi_1471_dldesign_0_cycle0_af2pred (protein) MDDSFGKNVIIDAEREIKRFEEAAKKAEEEDKEVAKEIKKIAEEIKKEAEKIKKGEGKLEHSKKALEAMSKGARLVAEFKAK | not found
d8r1_design_ppi_502_dldesign_0_cycle1_af2pred (protein) SLEELVAKAEKYLKEAAKLSPASLAPSVANALAGITEAAKVSPKAAYNLAKSFLDYVKKNGTAEAAKEAEKALEELEKAAK | not found
d8r1_design_ppi_640_dldesign_0_cycle0_af2pred (protein) SEEEEKKAEYLKKAGAAASRAGKVAAANAGNPEIQALAKKAAKALNEAFASNVEEAKKKAEEVEKLAAEAEALAA | not found
d8r1_design_ppi_93_dldesign_0_cycle1_af2pred (protein) ENKSIAQGLLKAMKAAYEQAKKSGKAAQLKATAEAAKAAAKKAKELGDEETAKELEKLAKEAKELAEKAAAAAA | not found
d8r1_design_ppi_353_dldesign_0_cycle1_af2pred (protein) TAAAKAAADAALANLQAFLDVVVAADPQNIARVEKAAQIAISGGKVLAAQHPEVADYAAGAATAAAQAAVDRAKALAAA | not found
d8r1_design_ppi_1493_dldesign_0_cycle0_af2pred (protein) EEEKKKLREEAIKLAKKAAEIAKKSENAKEVIEEIEKAIKYLEEGDYEKAAKELAKAGRLADPEARGYINRALLKVGEAK | not found
d8r1_design_ppi_1319_dldesign_0_cycle1_af2pred (protein) AAAEELKTLAAESIGLIDQAEKALKAGTDELNYLKLVAASARKLGPEIAKLVTAALKAAKAGDKETALKYLKEARKLAEKIAA | not found
d8r1_design_ppi_479_dldesign_0_cycle1_af2pred (protein) AELAKEAKELAEKGIADPSKAPEAAREIAELFAEAVKKGDNEAAAEAHAELSRIYAANPEAGREGHILAAQLMSKYAVES | not found
d8r1_design_ppi_429_dldesign_0_cycle1_af2pred (protein) AAAALAAAAAEGAIELAEYQVEIGNLEAARAFVEGALRAAARADPATAAELRARARAVLEEAERRHKERLEA | not found
d8r1_design_ppi_1379_dldesign_0_cycle1_af2pred (protein) SAAAGAAVAAAGIAAMRAGAAADGLAGARAAAREAARAAMALFRKDPDAGAAALAALDAAWAAISAALAA | not found
d8r1_design_ppi_636_dldesign_0_cycle0_af2pred (protein) DYMDALAAMLKAAAEARALAAAGGDAAAIEAALAKAKELGEEAGKLKGESAKGFAEKVIANVEATIAAAKAARAA | not found
